# Screens from PubChem.
# G9a inh – inhibitors of human histone lysine methyltransferase G9a; Q96KQ7; G9a H3K9 monomethylation, AlphaScreen, 2 h; hit rate 8.8% among 350,000; Potency, µM (highest dose often 102 µM), for the others: top-dose activity, negative = inhibition, actives largely listed as inhibitors; further: on the % scale 0 is the no-effect control and ±100 the full control effect; nearly all actives have a fitted effect of over 75% in size
#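 Readings reflect AlphaScreen signal from monomethyl-H3K9 antibody detection. HMT at 20 nM; substrate b-H3K9 500 nM; cofactor SAM 20 uM; 2 h RT reaction; compounds tested as titrations in qHTS with 15 min preincubation.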
# VDR inhibitor – vitamin D3 receptor (human) inhibition; VDR-SRC2-3 peptide fluorescence polarization, 2 h; Potency, µM, for inactives: max response, negative = inhibition, most hits filed as inhibitors; hit rate 0.93% among 400,000; AID 504847; further: on the % scale 0 is the no-effect control and ±100 the full control effect
#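 Signal is fluorescence polarization, reporting how far test compounds block the interaction of VDR with the SRC2-3 coregulator peptide after a 2 h room-temperature incubation.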
# Sfp PPTase inh – inhibitors of Bacillus subtilis Sfp phosphopantetheinyl transferase; Potency, µM, without a hit: largest response in the series, negative = inhibition, usual class: inhibitors; AID 1490; Biochemical Sfp PPTase activity, qHTS; Q9F4F7; hit rate 3.5% among 310,000;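 further: the enzyme is Sfp with the accession as filed and its product quenches rhodamine fluorescence; 0% = enzyme reaction without inhibitor and -100% = no enzyme wells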
#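 Reaction rates are the 30-min fluorescence difference (ex 525, em 598 nm) in wells containing 15 nM Sfp, 5 uM rhodamine-CoA and 12.5 uM BHQ-2-YbbR at pH 7.6 with 10 mM MgCl2.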
# GRP78 ERSR act – ER stress response induction in glioma. AID 602332. Potency, µM, inactives show at the top dose activation, most hits filed as activators. U87-MG GRP78 promoter luciferase reporter, 16 h. hit rate 0.02% among 420,000; further: series mostly up to about 76 µM; % of control where 0% means no effect; nearly all actives have a fitted effect of over 35% in size
#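 ERSR induction read as luciferase luminescence (Bright-Glo, 10 min at room temperature) in stably transfected human U87-MG glioma cells exposed to compounds for 16 h, using GRP78 as sensor.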
# 12-LOX inh – blocks human arachidonate 12S-lipoxygenase; hit rate 1.1% among 580,000; Potency, µM (top dose mostly 108 µM), without a hit: at the top dose activity change, negative = inhibition, actives largely listed as inhibitors; P18054; purified 12hLO, xylenol orange hydroperoxide absorbance; further: on the % scale 0 is the no-effect control and ±100 the full control effect
# Target sequence (P18054 whole entry, looked up): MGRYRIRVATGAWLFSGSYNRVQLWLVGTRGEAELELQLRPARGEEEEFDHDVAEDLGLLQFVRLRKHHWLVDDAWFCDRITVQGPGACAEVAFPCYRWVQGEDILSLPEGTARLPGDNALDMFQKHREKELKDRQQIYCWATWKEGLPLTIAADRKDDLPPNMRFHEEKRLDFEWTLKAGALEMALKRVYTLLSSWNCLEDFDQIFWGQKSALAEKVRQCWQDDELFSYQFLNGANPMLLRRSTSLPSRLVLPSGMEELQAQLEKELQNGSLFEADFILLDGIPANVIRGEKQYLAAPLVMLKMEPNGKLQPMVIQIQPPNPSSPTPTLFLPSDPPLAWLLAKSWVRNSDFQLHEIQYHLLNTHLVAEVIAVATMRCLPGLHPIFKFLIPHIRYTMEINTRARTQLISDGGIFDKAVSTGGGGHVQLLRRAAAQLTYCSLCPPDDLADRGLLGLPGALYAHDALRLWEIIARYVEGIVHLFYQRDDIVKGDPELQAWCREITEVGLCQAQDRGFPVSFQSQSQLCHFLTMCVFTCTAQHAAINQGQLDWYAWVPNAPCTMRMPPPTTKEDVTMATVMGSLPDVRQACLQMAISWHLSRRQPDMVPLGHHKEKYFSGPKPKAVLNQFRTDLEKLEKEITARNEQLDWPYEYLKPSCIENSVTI
#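 Hydroperoxide product was detected by ferrous iron/xylenol orange as the 573 to 405 nm absorbance ratio. Arachidonic acid at 40 uM (final) was turned over for 30 min at room temperature by 150 nM human 12hLO, pH 7.0 Hepes buffer, after 15 min compound preincubation.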
# Starred values were filed as active, the others as inactive; u = inconclusive; x = no result shown; ! = not active in a repeat; [ ] = dose if it differs, or a comment. The entries come from a sample that favours hits as a whole. The call rests on the fitted dose curve; in most records, active means well fitted curve in the direction sought with a large enough effect; inconclusive means small, poorly fitted or top-dose-only effect, or another doubt; inactive means no such curve, though single readings can be large; an effect the other way counts as inactive or inconclusive. Potency means the concentration at half of the fitted maximal effect.
SMILES,G9a inh,VDR inhibitor,Sfp PPTase inh,GRP78 ERSR act,12-LOX inh
CCOC(=O)C(C(=O)OCC)C(C(=O)OCC)(C(=O)OCC)C(C(=O)OCC)C(=O)OCC,x,x,x,x,-13%
CCOc1cc(/C=C/c2cc(C(=O)O)c3ccccc3n2)ccc1OC,71µM*,3%,-7%,-4%,u
CCN1CCN(CCC(=O)Nc2ccc(Br)cc2)CC1,-30%,31%,u,-2%,-26%
COc1ccc(-c2ccc(SCC(=O)Nc3nnc(C)s3)nn2)cc1,9%,-23%,0%,-2%,-11%
O=C(Nc1cc2c(cc1C(=O)c1ccc(Br)cc1)OCCO2)c1cccc(F)c1,x,x,x,x,-23%
COC(=O)c1ccc(NC(=S)N2CCC(C(N)=O)CC2)cc1,u,4%,32µM*,-1%,-4%
CC(=O)Nc1ccc(NC2=CC(=O)c3ccccc3C2=O)cc1,2µM*,6%,56µM*,-4%,-10%
O=C(NCc1ccc(F)cc1)C1CC(=O)N(C2CCCCCCC2)C1 (stereo not drawn),-1%[59 µM],-5%,16%,-4%,0%
O=c1[nH]cc(N=Cc2cc([N+](=O)[O-])ccc2O)c(=O)[nH]1,x,x,-3%,x,x
Cc1cccc(OCc2nnc(SCC(=O)Nc3cccc(C(=O)N4CCOCC4)c3)o2)c1C,2µM*,-7%,-6%,-2%,u
CCc1nc(NCc2ccco2)c2oc3ccccc3c2n1,u,7%,u,4%,-10%
CCC(CC)NC(=O)/C=C/c1csc(C)n1,x,x,x,x,-20%
O=C(c1ccc(C(F)(F)F)cc1)N1CCCN(C2CC2)CC1,x,x,x,x,-14%
O=C(COCC(=O)Nc1ccc(Oc2ccccc2)cc1)Nc1ccccc1,x,x,x,x,-49%
COc1ccccc1C(=O)NNC(=S)Nc1ccccc1,28µM*,-4%,28%,5%,-11%
COc1ccccc1C(=O)/C=C/c1ccc(N2CCCCC2)c([N+](=O)[O-])c1,13µM*,79µM*,1%,-2%,-21%
CCC(C)[C@H](NC(=O)NCc1ccccc1F)C(=O)O (stereo partly drawn),x,x,x,x,-26%
Cc1cc(NS(=O)(=O)c2ccc(NC(=O)/C=C/c3ccc(C)o3)cc2)nc(C)n1,8.9µM*,u,3.5µM*,-1%,-12%
Fc1ccc(/C=N/N2CCN(Cc3ccccc3)CC2)cc1,79µM*,4%,8%,-7%,u
CCN1CC2([N+](=O)[O-])C=CC(=O)C([N+](=O)[O-])(C1)C2CC(=O)c1ccccc1 (stereo not drawn),u,-10%,-1%,0%,u
c1ccc(CNc2ccnc(-c3ccoc3)n2)cc1,x,79µM*,-24%,-3%,u
O=C(CCc1ncc(-c2ccc(F)cc2)o1)N1CCN(c2ccccc2Cl)CC1,x,x,x,x,40%
COc1ccc(CNC(=O)CCc2ccc(S(=O)(=O)N3CCCCCC3)cc2)cc1,5%[2.33 µM],14%,x,0%,20%
COc1ccc(C(=O)N2CCC(C(=O)NC(C)c3cccc(Cl)c3)CC2)c2ccccc12 (stereo not drawn),x,x,x,x,0%
Cc1cc(NC(=O)COc2c(C)cc(Cl)cc2Cl)ccc1NC(=O)c1ccco1,x,x,x,x,-5%
SMILES,G9a inh,VDR inhibitor,Sfp PPTase inh,GRP78 ERSR act,12-LOX inh
COc1cc(SC)ccc1C(=O)Nc1ccc2c(c1)OCCO2,50µM*,2%,-8%,-1%,2%
CCc1cnc2c(c1SC(C(C)=O)C(=O)N(C)C)c(=O)n(C)c(=O)n2C (stereo not drawn),4.5µM*,14%,x,-2%,u
N#Cc1ccc[n+](CC(=O)c2ccc(NC(=O)c3ccccc3)cc2)c1,45µM*,5%,12%,4%,u
CCCn1c(N2CCN(CC(=O)c3c(C)n(C)c4ccccc34)CC2)nc2c1c(=O)[nH]c(=O)n2C,-37%,-1%,-3%,-3%,0%
O=C(Cn1c(=O)c2c(ncn2C2CCCC2)n(Cc2ccccc2)c1=O)NCc1ccc(F)cc1,x,x,x,x,4%
CC1CCN(S(=O)(=O)c2ccc(NC(=O)C3CC(=O)N(CCc4ccc(F)cc4)C3)cc2)CC1 (stereo not drawn),x,x,x,x,-5%
Cc1nc(-c2ccc(F)cc2)n(CC(=O)Nc2ccc(F)c(Cl)c2)c(=O)c1CCO,x,x,x,x,16%
CCc1ccc(-c2cc(C(F)(F)F)n3ncc(C(=O)NCc4cn(CC)nc4C)c3n2)s1,x,x,x,x,-8%
N#Cc1ccsc1NC(=O)c1ccccc1Cc1ccccc1,x,x,x,x,-46%
CCC(NC(=O)C1CC1)c1ccc(C)cc1 (stereo not drawn),x,x,x,x,5µM*
CCN(CC)c1ccc(C=C2SC(=S)NC2=O)cc1,x,u,x,0%,-1%
Cc1nnc(N/N=C/C(C)c2ccccc2)[nH]c1=O (stereo not drawn),u,6%,79µM*,4%,0%
Cc1ccc(Nc2nc(-c3ccncc3)nc3ccccc23)cc1,2%,-14%,7%,-4%,361%
CCc1ccc(Nc2nc(CSc3ccc(Cl)cc3)nc3sc4c(c23)CCC4)cc1,x,x,x,x,28%
COc1cccc(/C(O)=C2\C(=O)C(=O)N(c3ccccn3)C2c2cccc(Br)c2)c1 (stereo not drawn),x,x,x,x,35µM*
Brc1cccc(OCCCN2CCCCCC2)c1,10µM*,1%,-22%,0%,-27%
COc1ccc2[nH]c(CO)cc2c1,x,x,x,x,25µM*
CCC(CO)NC(=O)c1nc(-c2ccc3[nH]ccc3c2)no1 (stereo not drawn),x,x,x,x,-2%
Cc1nc2sc3c(c2c(=O)o1)CCCC3,45µM*,-12%,40µM*,-7%,u
CC(C)(C)c1cc(-c2n[nH]c(=S)n2-c2ccc(Cl)cc2)n[nH]1,u,u,u,-2%,u
O=C(/C=C/c1ccco1)NCC1OCCc2ccccc21 (stereo not drawn),5%[12.7 µM],-9%,22µM*,-4%,45µM*
CCCCCc1cc(=O)oc2c(C(CCN(CC)CC)c3ccc(OC)cc3)c(OC)cc(OC)c12 (stereo not drawn),10%[12.7 µM],-9%,56µM*,-7%,-29%
CCOC(=O)C1(C)C=C(Nc2ccc(F)cc2)C(=O)N1c1ccc(F)cc1 (stereo not drawn),x,x,x,x,-23%
